Data reported in PubChem BioAssay AID720551 (National Center for Advancing Translational Sciences (NCATS), 2013).
In all, about 340,000 compounds went through this assay and about 1,300 (0.38%) were called active. The sample holds actives, similar compounds and a random draw of the others, so the mix is not that of the screen.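 How the source made its calls: active means maximum activity change below -70%; inconclusive means maximum activity change between -70% and -50%; inactive means maximum activity change above -50%.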

target: Voltage-gated inwardly rectifying potassium channel KCNH2 (Homo sapiens) (UniProt Q12809); assay: qHTS for Inhibitors of KCHN2 3.1: Wildtype qHTS; conditions: U2OS, BacMam KCNH2, thallium flux FluxOr; at 1.84 µM; stronger effect = lower value
Sequence (Q12809 whole entry, looked up): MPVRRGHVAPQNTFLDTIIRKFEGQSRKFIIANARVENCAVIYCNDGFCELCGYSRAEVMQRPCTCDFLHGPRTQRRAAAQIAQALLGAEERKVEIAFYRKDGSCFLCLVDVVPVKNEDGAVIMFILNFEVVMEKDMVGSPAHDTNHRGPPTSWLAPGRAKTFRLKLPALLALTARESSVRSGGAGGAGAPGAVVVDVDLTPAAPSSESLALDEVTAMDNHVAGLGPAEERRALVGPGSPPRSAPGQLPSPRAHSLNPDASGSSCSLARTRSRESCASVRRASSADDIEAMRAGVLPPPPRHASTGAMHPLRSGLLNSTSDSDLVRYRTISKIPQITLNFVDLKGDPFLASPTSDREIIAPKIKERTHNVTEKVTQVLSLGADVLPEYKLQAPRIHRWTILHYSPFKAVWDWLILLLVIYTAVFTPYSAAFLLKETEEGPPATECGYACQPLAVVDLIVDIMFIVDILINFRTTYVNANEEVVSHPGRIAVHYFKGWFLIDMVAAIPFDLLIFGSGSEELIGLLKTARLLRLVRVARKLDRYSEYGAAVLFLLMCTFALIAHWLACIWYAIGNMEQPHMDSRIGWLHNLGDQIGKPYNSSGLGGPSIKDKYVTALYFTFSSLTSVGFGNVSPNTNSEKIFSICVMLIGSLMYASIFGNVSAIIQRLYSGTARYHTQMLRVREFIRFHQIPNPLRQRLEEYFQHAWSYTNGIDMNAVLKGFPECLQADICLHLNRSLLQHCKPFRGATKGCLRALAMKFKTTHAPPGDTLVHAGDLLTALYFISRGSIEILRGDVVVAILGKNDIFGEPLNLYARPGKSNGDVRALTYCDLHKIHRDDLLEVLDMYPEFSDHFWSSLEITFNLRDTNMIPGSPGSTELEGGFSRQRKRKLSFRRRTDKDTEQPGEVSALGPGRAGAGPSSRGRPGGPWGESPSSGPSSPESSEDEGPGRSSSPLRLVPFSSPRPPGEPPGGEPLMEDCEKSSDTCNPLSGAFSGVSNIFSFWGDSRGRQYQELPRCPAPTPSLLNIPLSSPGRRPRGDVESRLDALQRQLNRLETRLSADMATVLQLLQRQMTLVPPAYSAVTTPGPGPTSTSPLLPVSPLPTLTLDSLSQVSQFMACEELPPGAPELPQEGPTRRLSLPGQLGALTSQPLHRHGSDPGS
Summary of the method: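 U2OS cells transduced with wild-type KCNH2 virus are loaded with FluxOr dye for 45 min, and thallium flux is measured in kinetic reads before and after stimulation buffer. Rate constants are normalized to DMSO controls.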
On the % scale 0 is the no-effect control and ±100 the full control effect.

Structure (SMILES)	activity change
CCOc1ccc(NC(=O)N2CCN(CC)CC2)cc1	0.628% (inactive)
C[C@H](CO)N1C[C@H](C)[C@@H](CN(C)S(=O)(=O)c2ccc(Oc3ccccc3)cc2)OCc2cn(nn2)CCCC1=O	10.5% (inactive)
Cc1nc2nc[nH]n2c(=O)c1NC(=O)c1cccc(OCC(C)C)c1	-180% (active)
COc1cccc(CC2(CO)CCCN(CC3=Cc4cc(OC)ccc4OC3)C2)c1 (stereo not drawn)	8.29% (inactive)
Cc1ccc(-c2ccc(CN3C(C(C)C)C(=O)N(Cc4cn(CCC5OCCO5)nn4)CCS3(=O)=O)cc2)cc1 (stereo not drawn)	-23.7% (inactive)
CCOCCCN(C)C1CCN(C(=O)c2oc3ccccc3c2NC(=O)Cc2cccc([N+](=O)[O-])c2)CC1	-97.4% (active)
O=C1[C@H]2[C@@H](c3ccc(C(F)(F)F)cc3)N[C@]3(CCCN(Cc4ccc(Cl)cc4)C3=O)[C@H]2C(=O)N1Cc1ccccc1	-9.13% (inactive)
CSc1sc(C(=O)NNC(=O)c2ccc(Cl)cc2)c2c1C=CCC2	-2.11% (inactive)
CC(C)CC(=O)NC(=S)Nc1cc(C(=O)O)ccc1Cl	-19.3% (inactive)
Cc1cc(NC(=O)[C@H](C)NC(=O)c2ccco2)ccc1Br	-4.82% (inactive)
O=C(C1CCCO1)N1CCN(C(=O)C23CC4CC(CC(C4)C2)C3)CC1 (stereo not drawn)	-8.69% (inactive)
O=Nc1c(O)cc(O)c2ccccc12	-0.133% (inactive)
CCCCN1C(N)=NC[C@@H]1Cc1ccccc1	-3.39% (inactive)
NC1=CC(=O)C(=O)c2cccnc21	-14.1% (inactive)
Cc1cc(C)c[n+](-c2nc3ccccc3nc2[N-]S(=O)(=O)c2cccs2)c1	-111% (active)
Cc1cc(OCC(=O)Nc2nccs2)c2c(C)c(C)c(=O)oc2c1	-4.04% (inactive)
Cc1ccc(S(=O)(=O)N(C)C)cc1NC(=O)COC(=O)/C=C/c1cccs1	-3.39% (inactive)
CCc1ccc2ncc(C(=O)c3ccccc3)c(N3CCOCC3)c2c1	5.15% (inactive)
Cc1ccc(OCCC(=O)Nc2ccc(S(=O)(=O)Nc3nccs3)cc2)cc1	4.09% (inactive)
O=C(CN1CCN(CC(=O)Nc2ccc3c(c2)OCO3)CC1)Nc1ccc(F)cc1	-129% (active)
CCC(c1nnnn1C1CCCC1)N(Cc1cccs1)Cc1cc2cccc(C)c2[nH]c1=O (stereo not drawn)	-3.98% (inactive)
Cc1c(C=O)c2ccccn2c1C(=O)c1ccncc1	-70.5% (active)
O=C(COC(=O)c1ccc(F)cc1)Nc1ccc2c(c1)OCO2	-0.371% (inactive)
O=S(=O)(NCCCN1CCOCC1)c1ccc(F)c(Cl)c1	4.11% (inactive)

Structure (SMILES)	activity change
O=S(=O)([N-]c1nc2ccccc2nc1-[n+]1ccc(Cc2ccccc2)cc1)c1ccc(Br)s1	8.23% (inactive)
CCC(c1nnnn1Cc1ccco1)N(CCc1ccccc1)Cc1cc2cccc(C)c2[nH]c1=O (stereo not drawn)	-261% (active)
COC(=O)C[C@H]1C[C@@H]2c3cc(N(C)C)ccc3O[C@@H]2[C@H](CO)O1	-11.4% (inactive)
CN(C)C1=NC[C@H](Cc2ccccc2)N1CCc1ccc(F)cc1	-88.4% (active)
COCCn1c(SCC(=O)Nc2ccc(F)cc2F)nc2c(c1=O)SCC2	-2.69% (inactive)
COc1ccccc1C(=O)OCC(=O)NCCNC(=O)COC(=O)c1ccccc1OC	-4.76% (inactive)
CC(=O)c1ccc(OCC(=O)N(C)C2CCS(=O)(=O)C2)cc1 (stereo not drawn)	-11.1% (inactive)
O=C(COC(=O)CSc1ccccc1)Nc1ccc(F)cc1F	-4.38% (inactive)
N#CCSc1ccccc1NC(=O)CN1C(=O)NC(CCc2ccccc2)C1=O (stereo not drawn)	-4.38% (inactive)
Nc1cc(C(=O)N2CCN(c3ccccc3Cl)CC2)ccc1N1CC2CC(C1)c1cccc(=O)n1C2 (stereo not drawn)	6.37% (inactive)
COc1ccc(CN2CCC(c3nc4ccc(Cl)cc4[nH]3)CC2)cc1	-96.7% (active)
CN(C)/C=C(/C(=O)c1ccccc1Cl)S(C)(=O)=O	-134% (active)
COCCNC(=O)c1ccc(N2CCC3(CC2)OCCO3)c([N+](=O)[O-])c1	-4.71% (inactive)
O=C(C[C@H]1C[C@@H]2c3cc(NC(=O)C4CCC4)ccc3O[C@@H]2[C@H](CO)O1)NC1CCCCC1	-22.6% (inactive)
CCOC(=O)C1CCCN(Cc2nc(N)nc(Nc3ccc(C)cc3)n2)C1 (stereo not drawn)	27.8% (inactive)
O=Cc1cn(CCOc2ccc(F)cc2)c2ccccc12	-0.818% (inactive)
CCCNC(=O)c1ccc(N2CCC3(CC2)CC(c2ccc(Cl)cc2)=NO3)c([N+](=O)[O-])c1	-85.9% (active)
C[C@@H]1CN([C@H](C)CO)C(=O)c2cc(-c3ccc(F)cc3)cnc2O[C@H]1CN(C)C(=O)c1ccc(F)cc1	16.3% (inactive)
COc1ccccc1C(=O)NCc1nnc(SC(C)C(=O)Nc2nccs2)n1C (stereo not drawn)	-5.03% (inactive)
Cc1ccc(NC(=O)COC(=O)CN2CCSC2=O)cc1F	-2.67% (inactive)
COCC1CCCCN1C(=O)c1cc(COc2ccc(C)c(C)c2)on1 (stereo not drawn)	-11.8% (inactive)
O=C(/C=C/c1ccc(Cl)cc1)N1CCN(c2ccccc2[N+](=O)[O-])CC1	-71.4% (active)
O=C(O)c1ccccc1Cc1ccc(F)c2ccccc12	3.97% (inactive)
CCCc1c(C)nc2scc(-c3ccc(Cl)cc3)n2c1=O	-21.6% (inactive)

Structure (SMILES)	activity change
O=C(CSc1nnc(-c2cccnc2)n1Cc1ccco1)c1ccc(Cl)c(Cl)c1	1.21% (inactive)
O=C(CCN1CCN(C/C=C/c2ccccc2)CC1)Nc1cccc(F)c1	-92.1% (active)
COc1ccc(C[C@H]2CN3C(=NC[C@H]3C)N2CCNC(=O)CCC2CCCCC2)cc1	-97.2% (active)
CCN1CCCC1CNc1ncnc2c1[nH]c1ccc(F)cc12 (stereo not drawn)	-81.9% (active)
CCN1CCN(CC(=O)Nc2sc3c(c2C#N)CCC3)CC1	5.2% (inactive)
CC(C)CC1C(=O)N(Cc2cn(Cc3ccco3)nn2)CCS(=O)(=O)N1Cc1ccc(-c2ccc(Cl)c(Cl)c2)cc1 (stereo not drawn)	-32.9% (inactive)
C[C@H]1CN(c2ccc(Br)cc2)C(=O)[C@@H]1CC(=O)Nc1ccc(Br)cc1	1.02% (inactive)
Cc1nn(-c2ncccn2)c2c1C(=O)CC(C)(C)C2Br (stereo not drawn)	-151% (active)
Cc1ccc(S(=O)(=O)N2C[C@]3(O)C[C@@H]4C(=O)N(c5ccccc5)C(=O)[C@@H]4C[C@]3(OC(=O)NC3CC3)C2)cc1	-7.72% (inactive)
COc1ccc(CC(NC(C)=O)C(=O)NC2CCN(C(=O)Nc3ccc(C#N)cc3)CC2)cc1OC (stereo not drawn)	6.09% (inactive)
CC1CN(C(=O)CCC(=O)NC2CCN(Cc3ccccc3)CC2)c2ccccc2O1 (stereo not drawn)	16.1% (inactive)
O=C(NCc1nnnn1-c1ccc(Cl)cc1)c1ccc2c(c1)OCO2	-76.9% (active)
Cc1ccc(C(=O)N/C(=C/c2ccc(-c3cccc([N+](=O)[O-])c3)o2)C(=O)NCCCN(C)C)cc1	-0.553% (inactive)
Cc1ccc(C(=O)N[C@H](C(=O)N2CCN(c3ncccn3)CC2)C(C)C)cc1	1.07% (inactive)
COCC(=O)Nc1c(C(=O)N2CCCC2)oc2ccccc12	-3.28% (inactive)
O=C(CCN1CCCCC1)Nc1ccc(F)c(F)c1	-2.99% (inactive)
CCOc1ccc(S(=O)(=O)NCCC(=O)NNC(=O)c2ccc(F)cc2)cc1	-9.08% (inactive)
CCN1CCCC1Cn1cnc2c([nH]c3cc(OC)ccc32)c1=O (stereo not drawn)	0.665% (inactive)
C[C@H]1CN([C@@H](C)CO)C(=O)CCCn2cc(nn2)CO[C@@H]1CN(C)S(=O)(=O)c1ccc(-n2cccn2)cc1	12.7% (inactive)
CCC(CC)C(=O)Nc1ccc(S(=O)(=O)Nc2nccs2)cc1	0.976% (inactive)
Clc1ccc(COn2c(-c3ccc(Cl)cc3Cl)nc3ncccc32)cc1	1.98% (inactive)
COc1cc(-c2nnc(NC(=O)CS(=O)(=O)c3ccc(Cl)cc3)o2)cc(OC)c1OC	-3.22% (inactive)
O=C(NCCOc1ccccc1)N1[C@H]2CC[C@@H]1C=C(c1ccc(F)cc1OCc1ccccc1)C2	2.38% (inactive)
CCOC(=O)C1(CCOc2ccccc2)CCN(Cc2cc(OC)cc(OC)c2)CC1	-109% (active)

Structure (SMILES)	activity change
COc1ccc(F)c(-c2nc(CN3CCC(c4ccccc4)CC3)c(C)o2)c1	21% (inactive)
CCN(CC)C(=O)C1=C(C)N(Cc2ccc(C(C)(C)C)cc2)C(=O)C(CC(=O)NCc2cccc3ccccc23)C1 (stereo not drawn)	-4.42% (inactive)
Cc1nc2nc[nH]n2c(=O)c1C/C=C/c1ccccc1	1.17% (inactive)
O=S(=O)(c1cccc(C(F)(F)F)c1)N1c2ccccc2-n2cccc2C1c1cccnc1 (stereo not drawn)	-12.2% (inactive)
Cn1c(CNC(=O)c2ccccc2F)nnc1SCc1ccc(F)cc1	6.63% (inactive)
Cc1ccc(S(=O)(=O)NN=C2CC(C)(C)CC(=O)C2(C)C)cc1	-3.73% (inactive)
O=C(CSc1nnc(-c2cnccn2)n1Cc1ccco1)c1ccc(Cl)c(Cl)c1	-187% (active)
CN(C)C(CNC(=O)c1cccc(S(=O)(=O)N2CCc3ccccc3C2)c1)c1ccccc1 (stereo not drawn)	19.3% (inactive)
COc1ccc(C=C2CCC3C(CCCC34OCCO4)C2=O)cc1 (stereo not drawn)	7.34% (inactive)
COc1ccc(C(CNC(=O)CSc2ccccc2)N2CCOCC2)cc1 (stereo not drawn)	-6.03% (inactive)
C/C=C(\C)C(=O)NCCN1C2=NC[C@H](Cc3ccc(O)cc3)N2C[C@@H]1Cc1ccc(OC)cc1	-2.93% (inactive)
COc1ccc(-c2ccc(CN3C(CC(C)C)C(=O)N(Cc4cn(CC5CCCCC5)nn4)CCS3(=O)=O)cc2)cn1 (stereo not drawn)	16.3% (inactive)
C[C@@H]1CN([C@@H](C)CO)C(=O)CCCn2cc(nn2)CO[C@H]1CN(C)S(=O)(=O)c1ccc(-n2cccn2)cc1	-21.9% (inactive)
CCc1ccccc1NC(=O)CN1CCN(C(=O)c2cc(C3CC3)nn2-c2ccccc2)CC1	4.86% (inactive)
CC(C)c1cc(C(=O)NC2CCCCCC2)c2ccccc2n1	1.65% (inactive)
CN(C)/C=C(/C(=O)c1ccc(Cl)cc1)S(=O)(=O)c1ccccc1	0.0109% (inactive)
C[C@H]1CN([C@@H](C)CO)S(=O)(=O)c2ccc(Br)cc2O[C@H]1CN(C)C(=O)c1cnccn1	2.27% (inactive)
Cc1cccc(C(=O)C(O)(c2ccccc2)C2CCCCC2=O)c1 (stereo not drawn)	8.63% (inactive)
CCOC(=O)c1ccccc1OC(=O)Oc1ccccc1C(=O)OCC	-141% (active)
CCCS(=O)(=O)N1CCC(CCOc2ccccc2)(C(=O)OCC)CC1	9.17% (inactive)
Cc1cc(C)c2cc(C#N)c(N3CCNCC3)nc2c1	31.7% (inactive)
